What follows are molecules tested on MOLM14 (assay: cell viability relative to vehicle control; higher = less cytotoxic). Settings: 10 µM; SRSF2 genotype: SRSF2 wt/wt.
How it was run: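 Mutant clones made by CRISPR editing and their isogenic wild-type counterparts, from four leukaemia lines, were exposed to a single 10 µM dose of each library compound for 48 h. The supernatant was then removed and CellTiter-Glo luminescence was read. Viability was reported as percent of the on-plate vehicle control.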
In the case of `O=C(O)c1ccc(C=C2SC(=S)N(c3cccc(C(F)(F)F)c3)C2=O)cc1`, the cell viability is reported as 99.7%. `Cc1cn([C@H]2C[C@H](O)[C@@H](CO)O2)c(=O)[nH]c1=O` [Thymidine] showed a cell viability of 99.7%. With `C[C@]12CC[C@@H]3c4ccc(OC(=O)c5ccccc5)cc4CC[C@H]3[C@@H]1CC[C@@H]2O` [Estradiol Benzoate] the cell viability was 76.1%. Work on `O=C(O)c1ccc(Cl)cc1O` [4-Chloro-2-hydroxybenzoic acid] yielded a cell viability of 107%. `C[C@H]1O[C@@H](Oc2c(-c3cc(O)c(O)c(O)c3)oc3cc(O)cc(O)c3c2=O)[C@@H](O)[C@@H](O)[C@@H]1O` [Myricitrin (Myricitrine)] was tested, and the cell viability was 103%. Molecule `OC[C@H]1O[C@H](OCC2O[C@@H](O)[C@H](O)[C@@H](O)[C@@H]2O)[C@H](O)[C@@H](O)[C@H]1O` (stereo not given in full) [Melibiose] has a cell viability of 108%. Work on `CO[C@@]12[C@H](COC(N)=O)C3=C(C(=O)C(C)=C(N)C3=O)N1C[C@@H]1N[C@@H]12` [Mitomycin C] yielded a cell viability of 0.37%. `CN1C(C(=O)Nc2ccccn2)=C(O)c2ccccc2S1(=O)=O` [Piroxicam (Feldene)] showed a cell viability of 105%. Work on `NC(=O)c1cn(Cc2c(F)cccc2F)nn1` [Rufinamide (Banzel)] yielded a cell viability of 107%. For `O=c1c(-c2ccc(O[C@@H]3O[C@H](CO)[C@@H](O)[C@H](O)[C@H]3O)cc2)coc2cc(O)cc(O)c12` [Sophoricoside], the cell viability was 104%. Molecule `CCOc1cc([C@@H](CS(C)(=O)=O)N2C(=O)c3cccc(NC(C)=O)c3C2=O)ccc1OC` has a cell viability of 94.9%. Work on `Cc1cc2c(C(=O)NCC(C)c3ccccc3)c(O)c(O)cc2c(O)c1-c1c(C)cc2c(C(=O)NCC(C)c3ccccc3)c(O)c(O)cc2c1O` (stereo not given) [Sabutoclax] yielded a cell viability of 13.7%. `O=S(=O)(NCCSSCCNS(=O)(=O)c1cc(Cl)ccc1Cl)c1cc(Cl)ccc1Cl` gave a cell viability of 48.8%. With `CCN(CC)c1ccc2cc(C(=O)O)c(=O)oc2c1` [7-(Diethylamino)coumarin-3-carboxylic acid] the cell viability was 110%. For `CCOC(=O)[C@H](CCc1ccccc1)N[C@@H](C)C(=O)N1[C@H](C(=O)O)C[C@@H]2CCC[C@@H]21` [Ramipril (Altace)], the cell viability was 87.4%. For `O=c1oc2c(O)c(O)cc3c(=O)oc4c(O)c(O)cc1c4c23` [Ellagic acid], the cell viability was 103%. Work on `OCC1OC(OC2OC(CO)C(O)C(O)C2O)C(O)C(O)C1O` [D-(+)-Trehalose Anhydrous] yielded a cell viability of 107%. For `O=c1[nH]cnc2[nH]ncc12` [Allopurinol Sodium (Aloprim)], the cell viability was 91%. Work on `Cc1cc(C2CCCCC2)n(O)c(=O)c1` [Ciclopirox (Penlac)] yielded a cell viability of 2.18%. Molecule `CC(=O)CCc1ccccc1` [Benzylacetone] has a cell viability of 98.6%. With `Clc1ccc(C(Cn2ccnc2)OCc2c(Cl)cccc2Cl)c(Cl)c1` (stereo not given) [Isoconazole nitrate (Travogen)] the cell viability was 79.6%. With `COc1c(O)c(C)cc2c1C(=O)c1c(O)cccc1C2=O` [Obtusifolin] the cell viability was 105%. In the case of `NCCOCCOCCNC(=O)Cc1ccc(Nc2nc(NCc3ccc(F)cc3)nc(NCC3CCCCC3)n2)cc1` [AP-III-a4 (ENOblock)], the cell viability is reported as 14%. In the case of `CC(=O)OC(CC(C)C1=C2CC(O)C3C4(C)CCC(=O)C(C)(C)C4CCC3(C)C2(C)CC1)C1OC1(C)C` (stereo not given) [Alisol B Acetate], the cell viability is reported as 87.8%. Molecule `O=C(c1cccc(Cl)c1F)N1CCN(Cc2cccc(Nc3nccs3)n2)CC1` has a cell viability of 71.4%. In the case of `O=C(/C=C/n1cnc(-c2cc(C(F)(F)F)cc(C(F)(F)F)c2)n1)N1CC(F)(F)C1`, the cell viability is reported as 1.55%. With `CC(=O)Cc1cc(=O)c2c(C)cc(O)c([C@@H]3O[C@H](CO)[C@@H](O)[C@H](O)[C@H]3O)c2o1` [Aloesin] the cell viability was 101%. With `CCOC(=O)c1c(C)n(C)c2ccc(O)cc12` [Mecarbinate] the cell viability was 112%. With `CC(/C=C/C=C(\C)C(=O)O[C@@H]1O[C@H](CO)[C@@H](O)[C@H](O)[C@H]1O)=C\C=C\C=C(C)\C=C\C=C(/C)C(=O)O[C@@H]1O[C@H](CO[C@@H]2O[C@H](CO)[C@@H](O)[C@H](O)[C@H]2O)[C@@H](O)[C@H](O)[C@H]1O` [Crocin II] the cell viability was 104%. For `Cc1c(C)c(NCC(=O)N(C)C2CCN(Cc3ccc(C(N)=O)cc3)CC2)c(C)c(C)c1N`, the cell viability was 96.8%. With `C[C@@H]1C[C@H]2[C@@H]3CCC4=CC(=O)C=C[C@]4(C)[C@@]3(Cl)[C@@H](O)C[C@]2(C)[C@@]1(OC(=O)c1ccco1)C(=O)CCl` [Mometasone furoate] the cell viability was 79%. Work on `N=C(N)c1ccc(OCCCCCOc2ccc(C(=N)N)cc2)cc1` [Pentamidine isethionate] yielded a cell viability of 70.5%. Molecule `CC(=O)OC/C=C(/C)CCC=C(C)C` [Neryl acetate] has a cell viability of 99.6%. `CN1CCN(CCCN2c3ccccc3Sc3ccc(C(F)(F)F)cc32)CC1` [Trifluoperazine 2HCl] gave a cell viability of 58.7%. With `COc1ccc2[nH]cc(CCNC(C)=O)c2c1` [Melatonin] the cell viability was 105%. `Clc1cccc(-c2nnnn2Cc2cccnc2)c1Cl` showed a cell viability of 108%. In the case of `C[C@@]12C[C@H](c3ccoc3)O[C@@]13C[C@H](OC3=O)[C@H]1[C@H]2C[C@@H]2C[C@H]1C(=O)O2` [Diosbulbin B], the cell viability is reported as 110%. `COc1c(O[C@@H]2O[C@H](CO)[C@@H](O)[C@H](O)[C@H]2O)cc2occ(-c3ccc(O)cc3)c(=O)c2c1O` [Tectoridin] gave a cell viability of 96.1%. `COc1ccc(C2CNC(=O)C2)cc1OC1CCCC1` (stereo not drawn) [S-(+)-Rolipram] was tested, and the cell viability was 108%. Molecule `O=C(O)[C@]1(Cc2cccc(Nc3nccs3)n2)CC[C@@H](Oc2cccc(Cl)c2F)CC1` has a cell viability of 20.6%.

— the supplement of paper PMC10981050
